Assay results taken from PubChem BioAssay (NCATS).
Inconclusive results are not listed. Active and inactive are the calls of the source. Unless noted, calls follow the shape of the dose curve; as a rule, active = well fitted curve in the direction sought with a large enough effect; inconclusive = small, poorly fitted or top-dose-only effect, or another doubt; inactive = no such curve, though single readings can be large; an effect the other way counts as inactive or inconclusive.

Experiments:
[1] = qHTS for Inhibitors of Plasmodium falciparum (DD2) proliferation (AID 504314);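 also: parasite DNA measured by SYBR Green fluorescence after red cell lysis; plate controls were DMSO vehicle for no effect and artemisinin wells for full effect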
Procedure, shortened: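 SYBR Green DNA-fluorescence growth assay: infected RBCs at 0.3% parasitemia, 2.5% hematocrit, 72 h compound exposure, 37C, 5% CO2; overnight lysis with dye at RT; normalized to 0.29 uM artemisinin and vehicle.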

[2] = qHTS for Inhibitors of Plasmodium falciparum (7G8) proliferation (AID 504316);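 also: series mostly up to about 6.7 µM; 0% = DMSO vehicle and -100% = 0.29 µM artemisinin full kill; nearly all actives have a fitted effect of over 65% in size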
Procedure, shortened: (§1)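 Parasite growth measured as SYBR Green DNA fluorescence (ex 485, em 535 nm) after overnight lysis following 72 h culture at 37 °C, 0.3% parasitemia, 2.5% hematocrit. Values normalized against DMSO and 0.29 uM artemisinin controls, with plate-stack correction.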

[3] = qHTS for Inhibitors of Plasmodium falciparum (HB3) proliferation (AID 504318);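 also: 0% = DMSO vehicle and -100% = artemisinin control; nearly all actives have a fitted effect of over 60% in size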
Procedure, shortened: as §1

[4] = qHTS for Inhibitors of Plasmodium falciparum (CP250) proliferation (AID 504320);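 also: plate controls were DMSO vehicle for no effect and 0.29 µM artemisinin control for full effect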
Procedure, shortened: as §1

[5] = molecular target: Atrial natriuretic peptide receptor 1 (Homo sapiens) (UniProt P16066); assay: Natriuretic polypeptide receptor (hNpr1) antagonism - Pilot CMLD screen (AID 1347052; calls by dose curve;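 also: HEK293 cells with hNpr1 stimulated by hNppA peptide at 0.1 nM; cGMP level read as GloSensor luciferase luminescence after agonist stimulation; series mostly up to about 9.2 µM; % is scaled to controls: 0 for no effect and ±100 for the full control effect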)
Chain of Atrial natriuretic peptide receptor 1 (Homo sapiens) (P16066 whole entry, looked up): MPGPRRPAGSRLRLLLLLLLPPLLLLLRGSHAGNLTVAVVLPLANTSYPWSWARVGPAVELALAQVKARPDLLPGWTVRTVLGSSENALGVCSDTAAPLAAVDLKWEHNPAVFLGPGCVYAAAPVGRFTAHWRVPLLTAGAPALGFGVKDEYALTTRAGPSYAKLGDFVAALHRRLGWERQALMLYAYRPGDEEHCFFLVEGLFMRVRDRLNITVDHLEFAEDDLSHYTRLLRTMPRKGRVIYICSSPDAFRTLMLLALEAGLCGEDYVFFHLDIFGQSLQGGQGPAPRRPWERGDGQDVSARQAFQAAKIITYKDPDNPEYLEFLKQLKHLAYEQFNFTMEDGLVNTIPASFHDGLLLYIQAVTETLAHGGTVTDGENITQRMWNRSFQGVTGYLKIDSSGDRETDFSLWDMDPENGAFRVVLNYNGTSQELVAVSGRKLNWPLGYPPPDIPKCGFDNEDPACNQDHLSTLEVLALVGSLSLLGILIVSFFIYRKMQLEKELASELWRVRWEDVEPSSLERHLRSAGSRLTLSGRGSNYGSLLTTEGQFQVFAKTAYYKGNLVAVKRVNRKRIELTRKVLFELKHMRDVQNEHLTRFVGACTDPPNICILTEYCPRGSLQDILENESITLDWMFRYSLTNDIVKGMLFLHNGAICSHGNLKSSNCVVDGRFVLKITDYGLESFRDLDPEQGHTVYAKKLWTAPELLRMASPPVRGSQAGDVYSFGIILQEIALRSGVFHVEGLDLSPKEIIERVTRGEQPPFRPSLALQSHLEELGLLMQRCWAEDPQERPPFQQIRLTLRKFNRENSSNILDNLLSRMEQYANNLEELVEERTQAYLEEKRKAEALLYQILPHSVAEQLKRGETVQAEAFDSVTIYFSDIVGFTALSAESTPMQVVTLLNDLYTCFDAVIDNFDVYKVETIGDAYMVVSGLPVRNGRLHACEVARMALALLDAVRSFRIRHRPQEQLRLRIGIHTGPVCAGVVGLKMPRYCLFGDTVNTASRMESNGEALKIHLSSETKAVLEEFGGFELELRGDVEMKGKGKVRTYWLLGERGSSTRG

CCOC(=O)CN1C(=O)N[C@@H](CCc2ccccc2)[C@H](C(=O)OC)[C@H]1C
inactive: Potency [1] | Potency [2] | Potency [3] | Potency [4] | Potency [5]

C=CCC12OC3(OC)CC1[C@H](C)[C@@H](c1ccccc1)C2[C@]3(O)CC=C (some centres undefined)
inactive: Potency [1] | Potency [2] | Potency [3] | Potency [4] | Potency [5]

COc1ccc(COC(=O)NN=C2C[C@@H](O)[C@@H](O)[C@@H]3[C@H]4C(=O)N(C[C@@H]5CCCO5)C(=O)[C@@H]4CC[C@@H]23)cc1
inactive: Potency [1] | Potency [2] | Potency [4] | Potency [5]

CC1(OC(=O)c2cccs2)C(=O)C=C2C=C(c3ccsc3)OC=C2C1=O (centres undefined)
inactive: Potency [1] | Potency [2] | Potency [3] | Potency [4] | Potency [5]

COC(=O)N[C@@H](c1ccc2ccccc2c1)C(C(C)=O)C(=O)OC (some centres undefined)
inactive: Potency [1] | Potency [2] | Potency [3] | Potency [4] | Potency [5]

COC(=O)N[C@H](C[N+](=O)[O-])C(C)(C)C
inactive: Potency [1] | Potency [2] | Potency [3] | Potency [4] | Potency [5]

CCOC(=O)CN1C(=O)NC(c2cccc(C(F)(F)F)c2)C(C(=O)OC)=C1C (centres undefined)
inactive: Potency [1] | Potency [2] | Potency [3] | Potency [4] | Potency [5]

CCOC(=O)C1=CN(CCC=C(C)C)C(=O)NC1c1ccccc1 (centres undefined)
inactive: Potency [1] | Potency [2] | Potency [3] | Potency [4] | Potency [5]

CC(CCC(=O)OC[C@H]1O[C@H](C#Cc2ccccc2)C=C[C@H]1Oc1ccc(C)cc1)=NO[C@@H](C)c1cn([C@H](CO)Cc2ccccc2)nn1
inactive: Potency [1] | Potency [2] | Potency [3] | Potency [4] | Potency [5]

COC(=O)C(C(=O)OC)[C@@H]1O[C@@]23COCC[C@]2(C)[C@@H]3c2ccccc21
inactive: Potency [1] | Potency [2] | Potency [3] | Potency [4] | Potency [5]

CC1=CC[C@@H](C)O[C@@]2(C1)C(=O)Nc1ccccc12
inactive: Potency [1] | Potency [2] | Potency [3] | Potency [4] | Potency [5]

COC(=O)CC=C[C@@H](C)[C@H](NC(=O)OCC(Cl)(Cl)Cl)c1ccc2ccccc2c1
inactive: Potency [1] | Potency [2] | Potency [3] | Potency [4] | Potency [5]

C=CCOC(=O)C(C(C)=O)[C@@H](NC(=O)OC)c1cccc(C)c1 (some centres undefined)
inactive: Potency [1] | Potency [2] | Potency [3] | Potency [4] | Potency [5]

C=CCN1C=C2C(=O)C(C)(OC(=O)c3ccc(OC)cc3)C(=O)C(c3ccco3)=C2C=C1CCCC (centres undefined)
inactive: Potency [1] | Potency [2] | Potency [3] | Potency [4] | Potency [5]

CC(=O)Nc1ccc(S(=O)(=O)N2CCc3nc(-c4ccccc4)c4c(c3C2)CO[C@@H](C)C4)cc1
inactive: activity, negative = inhibition [1] -1.41% [at 1.12 µM] | Potency [2] | Potency [3] | Potency [4] | Potency [5]

COc1cccc([C@H]2Oc3ccc(OC)cc3C(=NOC[C@@H](C)[C@H](OCc3ccccc3)C(C)C)[C@H]2O)c1
inactive: Potency [1] | Potency [2] | Potency [3] | Potency [4] | Potency [5]

COCC=CC1=CC2=CC(=O)C(C)(OC(=O)c3cnc4ccccc4n3)C(=O)C2=CN1Cc1ccc(OC)cc1 (centres undefined)
inactive: Potency [1] | Potency [2] | Potency [3] | Potency [4] | Potency [5]

CCN1C(=NCCCCO)N[C@@H](CCc2ccccc2)[C@H](C(=O)OC)[C@H]1C
inactive: Potency [1] | Potency [2] | Potency [3] | Potency [4] | Potency [5]

COc1ccc(C(O)C2=CCCC2=O)cc1 (centres undefined)
inactive: Potency [1] | Potency [2] | Potency [3] | Potency [4] | Potency [5]

CCOC(=O)C1=C(CCl)NC(=O)N(C(C)=O)C1c1ccccc1 (centres undefined)
inactive: Potency [1] | Potency [2] | Potency [3] | Potency [4] | Potency [5]

C=C(C[C@]1(C(=O)OC)C[C@]2(CC=C(C)C)C(=O)C(C(=O)CC(C)C)=C(O)[C@@](CC=C(C)C)(C1)C2=O)C(=O)OC
inactive: Potency [1] | Potency [2] | Potency [3] | Potency [4] | Potency [5]

COC(=O)CC(Oc1c(C)n(C)c2ccccc2c1=O)c1ccccc1 (centres undefined)
inactive: Potency [1] | Potency [2] | Potency [3] | Potency [4] | Potency [5]

C[C@H]1Cc2c(-c3ccccc3)nc3c(c2CO1)CN(C(=O)Nc1cccc(C#N)c1)CC3
inactive: activity, negative = inhibition [1] -4.46% [at 1.12 µM] | Potency [2] | Potency [3] | Potency [4] | Potency [5]

COc1ccc(COC(=O)NN=C2C[C@@H](O)[C@@H](O)[C@@H]3[C@H]4C(=O)N(c5cccc(Oc6ccccc6)c5)C(=O)[C@@H]4CC[C@H]23)cc1
inactive: Potency [1] | Potency [2] | Potency [3] | Potency [4] | Potency [5]

CCOC(=O)C1=CN(CCNC(=O)OC(C)(C)C)C(=O)NC1c1ccccc1 (centres undefined)
inactive: Potency [1] | Potency [2] | Potency [3] | Potency [4] | Potency [5]

COC(=O)N[C@@H](C=Cc1ccccc1)[C@@H](C)[N+](=O)[O-]
inactive: Potency [1] | Potency [2] | Potency [3] | Potency [4] | Potency [5]
